KB-3-1 tox: KB-3-1 parental cell cytotoxicity | KB-3-1 viability, CellTiter-Glo ATP luminescence, 72 h | actives 1.4% (n = 400,000) | AID 1347075 | Potency, µM (top dose mostly 46.1 µM), actives largely listed as cytotoxic; note: nearly all actives have a fitted effect of over 60% in size
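Multi-concentration cytotoxicity screen in KB-3-1 cells grown in DMEM lacking phenol red with 10% FBS. After 72 h at 37 °C with compound, ATP-dependent luminescence was recorded.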
ASM inhibitor: blocks human secretory acid sphingomyelinase; P17405; placental ASM, HMU-PC fluorogenic substrate, 60 min; Potency, µM (doses to about 57.5 µM), usual class: inhibitors; actives 0.006% (n = 340,000); AID 504937
Target sequence (P17405 47-631 limits assumed): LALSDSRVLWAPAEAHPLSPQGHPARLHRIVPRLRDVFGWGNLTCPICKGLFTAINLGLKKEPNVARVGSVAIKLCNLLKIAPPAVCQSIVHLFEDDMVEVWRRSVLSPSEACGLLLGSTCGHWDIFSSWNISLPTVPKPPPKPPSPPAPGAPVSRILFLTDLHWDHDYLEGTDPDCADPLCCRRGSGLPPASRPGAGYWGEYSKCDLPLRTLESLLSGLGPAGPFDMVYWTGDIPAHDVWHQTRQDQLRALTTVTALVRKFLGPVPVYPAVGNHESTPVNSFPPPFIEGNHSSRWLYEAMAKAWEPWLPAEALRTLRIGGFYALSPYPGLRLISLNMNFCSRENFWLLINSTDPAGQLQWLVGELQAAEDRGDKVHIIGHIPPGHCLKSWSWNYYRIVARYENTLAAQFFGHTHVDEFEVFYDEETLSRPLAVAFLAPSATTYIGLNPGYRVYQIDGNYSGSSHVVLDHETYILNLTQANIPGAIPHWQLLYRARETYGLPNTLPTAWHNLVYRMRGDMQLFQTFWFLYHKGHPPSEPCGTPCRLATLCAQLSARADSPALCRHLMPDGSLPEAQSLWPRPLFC
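Human placenta-derived ASM enzyme was preincubated with compound for 10 minutes at room temperature, then given fluorogenic substrate HMU-PC0 (9 uM final) for 60 minutes at 37 °C; a pH 10 stop preceded fluorescence reading at Ex 386/Em 447 nm.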
KB-V1 MDR tox: KB-V1 MDR subline cytotoxicity | KB-V1 MDR cells viability, CellTiter-Glo, 72 h | Potency, µM (doses to about 46.1 µM), most hits filed as cytotoxic | actives 3.4% (n = 400,000); note: nearly all actives have a fitted effect of over 60% in size
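Compound-treated KB-V1 multidrug-resistant cells, 72 h, 37 degrees C; viability by CellTiter-Glo. Fitted qHTS curves give the values.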
MCF10A rereplic: induces DNA re-replication in MCF 10a normal breast cells | MCF 10A DNA re-replication, Hoechst nuclear intensity, 48 h | Potency, µM (doses to about 46.1 µM), actives largely listed as activators | actives 2.9% (n = 350,000); note: nearly all actives have a fitted effect of over 50% in size
Giardia kill: kills Giardia lamblia; Giardia lamblia trophozoite viability; activity change, % at 7.66 µM, hits read low; actives 0.15% (n = 340,000); AID 540267; in the data active = activity change below about -80%; inconclusive = between about -30% and that limit;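 note: parasites exposed to compound for two days anaerobically before the ATP read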
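Giardia lamblia trophozoites (100 cells/well) were incubated with compounds for 48 h at 37 deg C under anaerobic conditions. Viability was read as ATP content by one-step luminescence after 15-30 min at room temperature.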
SW480 rereplic: inducers of DNA re-replication in SW480 colon cancer cells; SW480 DNA re-replication, Hoechst DNA content imaging, 48 h; Potency, µM (highest dose often 46.1 µM), hits mostly activators; actives 1.8% (n = 340,000); note: nearly all actives have a fitted effect of over 55% in size
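Quantitative HTS format with DMSO vehicle controls; 48 hr drug incubation at 37 C, then 40 min Hoechst staining and scanning imager measurement at 405 nm excitation.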
Large screens that a line does not name were inactive; ! = a repeat was not active. In the library only some 6.9% were active in any assay of this set; here they are far more common. Unless noted, calls come from the whole dose curve; as a rule, active = well fitted curve in the direction sought with a large enough effect; inconclusive = small, poorly fitted or top-dose-only effect, or another doubt; inactive = no such curve, though single readings can be large; an effect the other way counts as inactive or inconclusive.

CC(NC(=O)C1CCN(C(=O)N2CCOc3ccc(Cl)cc32)CC1)c1ccccc1 (configuration not stated)	none (no result: ASM inhibitor, MCF10A rereplic, Giardia kill, SW480 rereplic)
CCCCCCCCCn1ccc(=N)cc1	KB-3-1 tox 0.517µM, KB-V1 MDR tox 16.4µM
Cc1ccc(-c2cnc3ccccc3n2)cc1C	MCF10A rereplic 18.4µM
COc1ccc(C2=NOC(C(=O)NCc3ccccc3)C2)cc1 (configuration not stated)	KB-3-1 tox 7.3µM, KB-V1 MDR tox 7.3µM, MCF10A rereplic 0.37µM, SW480 rereplic 2.6µM
COc1ccccc1C(=O)NNS(=O)(=O)c1ccc(F)cc1	none
CC1CCc2c(sc(NC(=O)CSc3ncn[nH]3)c2C#N)C1 (configuration not stated)	KB-3-1 tox inconclusive, MCF10A rereplic 18.4µM
CCN1C(C(=O)c2ccccc2)=C(OC(=O)c2ccccc2OC)c2ccccc2S1(=O)=O	none (no result: ASM inhibitor, MCF10A rereplic, Giardia kill, SW480 rereplic)
CSc1nc(C)c2c(n1)N(c1ccc(C(C)C)cc1)CC2	KB-V1 MDR tox 8.2µM
CS(=O)(=O)c1ccccc1C(=O)Nc1ccc(-c2nc3ccccc3[nH]2)cc1	none
Cc1ccc(-c2noc(CCC(=O)N3CCN(c4cc(C)ccc4C)CC3)n2)cc1	MCF10A rereplic 21µM
Cc1ccc(NC(=O)Cn2c(=O)n(Cc3ccccc3)c(=O)c3c(C)c(C)sc32)c(C)c1	none (no result: ASM inhibitor, MCF10A rereplic, Giardia kill, SW480 rereplic)
COc1ccc(SCC(Cc2ccccc2)N2CCN(CC(C)C)CCC2=O)cc1 (configuration not stated)	none (no result: KB-3-1 tox, ASM inhibitor, KB-V1 MDR tox, MCF10A rereplic, SW480 rereplic)
Cc1c(C(=O)Nc2ccc3oc(-c4cccnc4)nc3c2)oc2ccccc12	KB-V1 MDR tox inconclusive, MCF10A rereplic inconclusive, SW480 rereplic 21µM
O=C(Nc1ccc(N2CCOCC2)nc1N1CCOCC1)c1cccc(C(F)(F)F)c1	none
O=C(COC(=O)c1ccc([N+](=O)[O-])o1)Nc1ncc(Cl)cc1Cl	KB-3-1 tox inconclusive
COc1cc(S(=O)(=O)N2CCN(c3ccccc3)CC2)ccc1Cl	KB-V1 MDR tox 23.1µM
CC(C)c1ccc(N(C(=O)CNC(=O)c2ccco2)C(C(=O)NC2CCCC2)c2ccncc2)cc1 (configuration not stated)	KB-3-1 tox inconclusive
CCOC(=O)C1=CC[C@@H](c2ccccc2Cl)N(S(=O)(=O)c2ccc(C)cc2)[C@H]1C(=O)OCC	KB-3-1 tox inconclusive, KB-V1 MDR tox 16.4µM
CCCC(=O)Oc1ccc2[nH]c(C(=O)c3cc4ccccc4[nH]3)cc2c1	none (no result: ASM inhibitor, MCF10A rereplic, Giardia kill, SW480 rereplic)
O=[N+]([O-])C1C(c2ccccc2)C12c1ccccc1-c1ccccc12 (configuration not stated)	KB-3-1 tox inconclusive, KB-V1 MDR tox 5.17µM (no result: ASM inhibitor, MCF10A rereplic, Giardia kill, SW480 rereplic)
COc1ccc(NC(=O)CSc2nc3sc(C)c(C)c3c(=O)n2Cc2ccco2)cc1	KB-V1 MDR tox inconclusive, MCF10A rereplic 15µM, SW480 rereplic inconclusive
Cc1cccc(S(=O)(=O)c2cn(Cc3ccc(F)cc3)c3cc(N4CCOCC4)c(F)cc3c2=O)c1	none (no result: ASM inhibitor, MCF10A rereplic, Giardia kill, SW480 rereplic)
O=C(c1ccccc1)N1CCN(c2ccc([N+](=O)[O-])c(NCc3cccnc3)c2)CC1	KB-3-1 tox inconclusive, KB-V1 MDR tox 2.6µM
CC(C)c1ccc(S(=O)(=O)N2CCN(C(C)C(=O)N3CCCC3)CC2)cc1 (configuration not stated)	KB-V1 MDR tox 25.9µM
O=C(COc1ncnc2c1cnn2-c1ccccc1)Nc1ccc(S(=O)(=O)N2CCCCC2)cc1	KB-V1 MDR tox 21µM
CC(C)c1nnc(N2C(=O)c3oc4ccccc4c(=O)c3C2c2ccccc2F)s1 (configuration not stated)	none (no result: ASM inhibitor, MCF10A rereplic, Giardia kill, SW480 rereplic)
Cc1c(C(=O)NC(Cc2ccccc2)c2nc3ccccc3[nH]2)cccc1[N+](=O)[O-] (configuration not stated)	KB-V1 MDR tox inconclusive, SW480 rereplic inconclusive
Cc1ccc(C(=O)N(CC(=O)NC2CCCC2)Cc2cccs2)s1	KB-V1 MDR tox 5.8µM
CCOC(=O)c1c(NC(=O)CSc2nc3ccccc3s2)sc(C(C)=O)c1C	ASM inhibitor inconclusive, KB-V1 MDR tox 20.6µM
CCc1ccc(/C=C2\SC(=S)N(CCCC(=O)Nc3ccccn3)C2=O)cc1	KB-3-1 tox inconclusive, ASM inhibitor inconclusive, KB-V1 MDR tox inconclusive
O=C(Nc1ccc(Cn2cccn2)cc1)c1ccc(COc2ccccc2Br)cc1	KB-3-1 tox 9.2µM, KB-V1 MDR tox 18µM, MCF10A rereplic inconclusive, SW480 rereplic inconclusive
CC(C)OC(=O)CC(=O)CSc1nc2c(c(-c3cccs3)c1C#N)CCC2	MCF10A rereplic 21µM
